Consider 95 compounds from PubChem BioAssay AID1508602 (The Scripps Research Institute Molecular Screening Center, 2020).

Out of some 650,000 compounds screened, about 6,800 (1%) were called active. The sample holds actives, similar compounds and a random draw of the others, so the mix is not that of the screen. Unmarked numbers belong to inactive results. Rule as the data show it: active = activation above about 4.9%; inactive = the rest.

Chain of G-protein coupled receptor 151 (Homo sapiens) (Q8TDV0 whole entry, looked up): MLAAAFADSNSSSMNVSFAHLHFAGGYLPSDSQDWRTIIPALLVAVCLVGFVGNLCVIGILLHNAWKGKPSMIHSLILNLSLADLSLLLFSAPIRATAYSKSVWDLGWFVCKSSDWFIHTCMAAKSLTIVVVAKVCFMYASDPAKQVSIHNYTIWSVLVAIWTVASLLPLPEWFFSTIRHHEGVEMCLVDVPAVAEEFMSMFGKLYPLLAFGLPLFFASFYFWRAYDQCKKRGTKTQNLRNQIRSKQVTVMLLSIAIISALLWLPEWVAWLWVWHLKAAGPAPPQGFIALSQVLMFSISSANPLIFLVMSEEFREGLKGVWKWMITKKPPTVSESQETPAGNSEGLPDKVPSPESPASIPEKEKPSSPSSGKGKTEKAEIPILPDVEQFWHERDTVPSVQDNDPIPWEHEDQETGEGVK

This test addresses G-protein coupled receptor 151 (Homo sapiens) (UniProt Q8TDV0). Description: activates the human receptor GPR151, primary screen, cell-based, PathHunter beta-arrestin, luminescence (AID 1508602).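 Also: 0% = median of compound wells and 100% = cells with positive control.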 To be noted: PathHunter beta-arrestin GPR151 cells, at 11.2 µM, hits give high values.
With `CC(C(=O)NCc1ccc(F)cc1)n1c2ccccc2c2cn[nH]c(=O)c21` (stereo not given), the activation is 0.149%.
Regarding `CNC(=O)c1c(NC(=O)c2ccc(OC)cc2)sc2c1CCCCC2`, the activation was -1.51%.
To `O=C(CN(c1cccc([N+](=O)[O-])c1)S(=O)(=O)c1ccccc1)N1CCOCC1` belongs 0.197%; to `COc1ccc(S(=O)(=O)n2nc(-c3cc(OC)cc(OC)c3)cc2N)cc1`, -1.02%; to `CCCCCCOC(=O)c1ccc(-c2ccc(-c3ccc(C(=O)OCCCCCC)cc3)cc2)cc1`, -1.7%.
Turning to `NC(=O)c1c(NC(=O)c2ccc(Oc3ccccc3)cc2)sc2c1CCCCC2`, the activation was -0.921%.
Regarding `CCNc1nc2ccc(C(=O)Nc3ccc(NC(C)=O)cc3)cc2s1`, the activation is -3.46%.
Consider `COc1cc(/C=C2/NC(=O)N(Cc3ccc(Br)cc3)C2=O)ccc1O`, for which the activation is -0.481%.
For `CN(Cc1cccc(C(F)(F)F)c1)C(=O)CC1C(=O)NCCN1Cc1ccccc1` (stereo not given), the activation is -0.0176%.
For the compound `Cc1[nH][nH]c(=O)c1C(c1ccc(-c2ccc(Cl)cc2)o1)c1c(C)[nH][nH]c1=O`, the activation was 0.733%.
In the case of `Cc1ccc(NC(=O)CCn2c(=O)oc3ccccc32)cc1Cl`, the activation was 10.6% (active).
In the case of `Cc1nc2nc(SCc3ccc([N+](=O)[O-])cc3)nn2c(C)c1Cc1c(F)cccc1Cl`, the activation was 5.69% (active).
As for `CC(C)(C)OC(=O)N1CCC[C@H](Cn2cc(C(=O)O)nn2)C1`, the activation is 6.74% (active).
On to `Cc1cccc(CN2CCN3C(=O)[C@H](Cc4cnc[nH]4)NC(=O)[C@H]3C2)n1`, for which the activation was 0.592%.
Regarding `C=CCn1c(SCC(=O)Nc2nc(C)cs2)nnc1C(C)NC(=O)c1cccs1` (stereo not given), the activation is 0.0682%.
Take `CCOC(=O)Cc1coc(NC(=O)c2ccc(Cl)cc2)n1`: the activation is 5.28% (active).
Take `CCC(C)C(=O)NCc1nnc2n1CCN(C(=O)c1sc(C)nc1C)CC2` (stereo not given): the activation is -0.99%.
Regarding `CN(C)c1ccc(C=NCC(O)CN=Cc2ccc(N(C)C)cc2)cc1` (stereo not given), the activation was 0.679%.
For `CC(=O)NC(CC(=O)O)c1ccc(F)cc1` (stereo not given), the activation was 6.23% (active).
Take `O=C1NC(=O)N(c2cccc(Br)c2)C(=O)/C1=C/c1cccc([N+](=O)[O-])c1`: the activation was 1.88%.
With `NS(=O)(=O)c1cccc(S(=O)(=O)c2ccc(Br)cc2)c1`, the activation was 1.39%.
Take `COc1ccc(/C(=N/C(N)=S)Nc2ccccc2)cc1`: the activation is -0.629%.
Take `CCN1CCN(c2cc(Nc3cccc(OC)c3)c3c4c(onc24)-c2ccccc2C3=O)CC1`: the activation was -1.99%.
For the compound `O=C(CCN(Cc1ccc(Cl)cc1)S(=O)(=O)c1ccc(Br)cc1)NO`, the activation was 0.218%.
As for `O=C1c2cccnc2C(=O)N1CCc1ccc(S(=O)(=O)N2CCCc3ccccc32)cc1`, the activation is -2.73%.
To `COc1ccc(NC(=O)c2cc(S(=O)(=O)N3CCCCC3)ccc2F)cc1` belongs -0.423%.
`CCC(/C=C1\Sc2ccc(-c3ccccc3)cc2N1CC)=C\c1sc2ccc3ccccc3c2[n+]1CC`: the activation is -0.19%.
In the case of `CC(=O)c1cccc(-c2nc(NCCOc3ccccc3)c3ncn(-c4ccccc4)c3n2)c1`, the activation is 0.401%.
`CC(C)C(=O)NNS(=O)(=O)c1ccc([N+](=O)[O-])cc1`: the activation was 6.82% (active).
As for `CCCSc1[nH]c(=O)c(C(=O)O)cc1C#N`, the activation was -0.367%.
As to `O=C(Nc1cccc(Cl)c1)N(C1=NCCC1)c1ccc(Cl)cc1`, the activation was 0.148%.
Consider `O=C(NC1CCCCCC1)c1ccc(NS(=O)(=O)c2cccs2)cc1`, for which the activation was 2.64%.
The result for `CCC(=O)N(CCC(Cc1ccccc1)c1ccc2c(c1)OCO2)Cc1ccc(OC(C)C)cc1` (stereo not given) reads 6.12% (active).
As to `CCN(Cc1ccccc1)C(=O)Nc1ccc(-c2cn[nH]c2)cc1OCCN(C)C`, the activation was 0.0869%.
The result for `CC12c3ccccc3C(c3ccccc31)C1C(=O)N(c3cccc(C(F)(F)F)c3)C(=O)C12` (stereo not given) reads 1.26%; that for `Cc1ccc(/C(O)=C2\C(=O)C(=O)N(c3nnc(C)s3)C2c2cccc(Oc3ccccc3)c2)cc1` (stereo not given), 2.53%; that for `COC(=O)C1=CN(Cc2ccc(Cl)cc2)C=C(C(=O)OC)C1c1cc(OC)c(O)c(OC)c1`, 8.56% (active).
For `O=C(NCc1ccccc1)N(CCN1CCCC1)Cc1cc2cc3c(cc2[nH]c1=O)OCO3`, the activation is -0.475%.
As to `COc1cccc(C(=O)NC(=S)Nc2ccccc2OC)c1`, the activation was -0.111%.
In the case of `COc1cccc(/C=N/NC(=O)CC23CC4CC(CC(C4)C2)C3)c1O`, the activation was 0.719%.
For the compound `CCOC(=O)C1=C(c2ccccc2)S/C(=C2/C(=S)C(C)(C)N(C(C)=O)c3cc(C)c(C)cc32)S1`, the activation is 1.9%.
Take `C/C(=N\NC(=O)CNC(=O)c1ccccc1Br)c1ccccc1`: the activation is -0.31%.
The result for `CCCC1=C(C(=O)OCC)C(c2cccc(F)c2)C(C#N)=C(N)O1` (stereo not given) reads 0.841%.
Turning to `CC1(C(=O)Nc2cccc(C(F)(F)F)c2)CC2c3ccccc3C1c1ccccc12` (stereo not given), the activation is 6.33% (active).
To `COc1ccc(N2C(=O)CSC2c2cccc(Cl)c2Cl)cc1Cl` (stereo not given) belongs 0.734%.
Take `COc1cccc(N(C(=O)c2csnn2)C(C(=O)NC(C)(C)C)c2ccc(F)cc2)c1` (stereo not given): the activation was 0.396%.
To `O=C(Nc1ccncc1NC(=O)c1ccco1)c1ccco1` belongs 0.598%; to `CCOc1ccc2cc(C#N)c(SCC(=O)Nc3ccccc3C(=O)OC)nc2c1`, -0.792%.
As for `O=C1N=C(N2CCN(c3ccc([N+](=O)[O-])cc3)CC2)S/C1=C/c1ccccc1`, the activation is -0.706%.
`COC(=O)c1sccc1N/N=C/c1ccccn1`: the activation was -4.95%.
Regarding `COc1ccc(NC(=O)Cc2ccc(C)cc2)cc1`, the activation is -2.5%.
Consider `Cc1cccc(NC(=O)/C(=C\c2ccco2)NC(=O)c2ccccc2Br)c1`, for which the activation was 2.08%.
Turning to `CCCCc1ccc(NC(=O)COC(=O)c2ccc([N+](=O)[O-])o2)cc1`, the activation is -2.13%.
To `COc1ccc(CNC2CCN(c3cccc(NC(=O)c4cccnc4)c3)CC2)cc1` belongs -0.19%; to `CCN1CCCC1CNc1nc(=S)[nH]c2ccccc12` (stereo not given), 9.1% (active); to `CC1(C)C(=O)C2(C(=O)Nc3cccc(C(F)(F)F)c3)CCC1C2` (stereo not given), -0.111%.
With `CCOC(=O)c1sc2nc(SCC(=O)N(C)Cc3ccccc3)n(Cc3ccc4c(c3)OCO4)c(=O)c2c1C`, the activation is 5.39% (active).
For `CCN(CC)C(=O)C1CCCN(c2cc(Nc3ccccc3)nc(N)n2)C1` (stereo not given), the activation was 1.77%.
As for `CCOC(=O)COc1cccc2c(=O)n(CC(=O)Nc3cccc(Cl)c3)ccc12`, the activation is -0.932%.
Consider `CCCOc1ccc(C2CC(=O)NC3=C2C(=O)CC(C)(C)C3)cc1` (stereo not given), for which the activation is 0.129%.
Take `O=C(NCCc1ccc(O)cc1)c1cccc(Nc2ccncn2)n1`: the activation was -1.69%.
On to `CC1CCCCN1C(=O)c1cc2c(=O)n(C)c3ccccc3c2s1` (stereo not given), for which the activation is 5.42% (active).
The result for `CCOc1ccc(CN2CCN(Cc3ccc4cc(F)ccc4n3)CC2CCO)cc1` (stereo not given) reads -0.448%; that for `CCOc1ccc(C2C(C#N)=C(N)N(c3sc4c(c3C#N)CCCC4)C3=C2C(=O)CC(C)(C)C3)cc1` (stereo not given), -0.802%.
Consider `CN1CC(=O)N2CCN(C(=O)OCc3ccccc3)C[C@@H]2C1=O`, for which the activation is 5.14% (active).
In the case of `CCOc1cc(C#N)ccc1OCC(=O)NCc1ccc2c(c1)OCO2`, the activation was -0.667%.
The result for `CC(C)CCn1nnnc1CN1CCN(c2ccccc2F)CC1` reads -0.0283%; that for `O=C(NNS(=O)(=O)c1ccc2ccccc2c1)Nc1ccc(F)cc1F`, -1.26%.
On to `CCOC(=O)c1oc2ccc(Br)cc2c1C`, for which the activation was 1.27%.
Turning to `CCOC(=O)/C(C#N)=C\c1c(C)cc(C)c(COC)c1C`, the activation was 4.44%.
For the compound `CS(=O)(=O)N(CC(=O)Nc1ccc(F)cc1F)c1cc(Cl)c(Cl)cc1Cl`, the activation was -0.649%.
Regarding `CC1=NN(c2cccc(Cl)c2)C(=O)/C1=C/c1ccc(-c2ccc(F)cc2)o1`, the activation was 1.46%.
The result for `O=[N+]([O-])c1ccc(S(=O)(=O)NCCc2ccccc2)cc1` reads 0.345%.
Consider `COc1cc([N+](=O)[O-])ccc1NC(=O)N1CCN(C2CCCCC2)CC1`, for which the activation was -0.0069%.
`CCC1C(=O)NCCN1Cc1ccc2c(c1)CN(Cc1c[nH]c3ccccc13)CCO2` (stereo not given): the activation was 5.37% (active).
Take `Cc1ccc(-c2nc(-c3ccccc3Cl)no2)cc1`: the activation is 0.675%.
In the case of `COc1cc(CN2CCN(C3CCCC3)C(CCO)C2)cc(OC)c1OC` (stereo not given), the activation is -0.445%.
For the compound `CC(C)(C)c1ccc(C(=O)NCCC(=O)NCCc2ccccc2)cc1`, the activation is 0.46%.
Consider `CCN(CC)c1nc(Nc2ccccc2)nc(Nc2ccccc2)n1`, for which the activation was 6.59% (active).
The result for `O=C1CCC(CCNCc2ccccc2)N1CCc1ccccc1F` (stereo not given) reads 1.45%.
In the case of `COc1ccccc1N1CCN(c2ncnc3sc(C(=O)Nc4ccc5c(c4)OCCO5)c(C)c23)CC1`, the activation was -0.8%.
`O=C(Cc1cccs1)N1CCCCC1c1nc2ccccc2[nH]1` (stereo not given): the activation is 0.204%.
Consider `C/C(N)=C1\C(=O)C(=O)N(C)C1c1ccccc1` (stereo not given), for which the activation is -1.33%.
With `Cc1cc(C)c(S(=O)(=O)Nc2cccc(N3CCCS3(=O)=O)c2)c(C)c1`, the activation is 0.72%.
As to `Cc1ccccc1-c1nc(SCC(=O)NCCc2ccccc2)c2c(=O)n(C)c(=O)n(C)c2n1`, the activation is -0.395%.
Consider `Fc1ccc(Nc2nc3ccccc3n3cnnc23)cc1`, for which the activation is -0.0284%.
For the compound `NC(=O)C1CCN(C(=O)c2ccc(C(F)(F)F)cc2)CC1`, the activation is -0.735%.
`CC(C(=O)O)c1ccc(NC(=O)OC(C)(C)C)cc1` (stereo not given): the activation was -1.31%.
With `CCOC(=O)c1cccc(NC(=O)/C=C/c2ccccc2)c1`, the activation was 5.45% (active).
`CC(C)[C@H](O)C(=O)N1CCC(C(=O)Nc2ccc3[nH]ncc3c2)CC1`: the activation is -0.359%.
`COc1ccc([N+](=O)[O-])cc1N1C(=O)c2ccc(-c3nc4ccccc4c(=O)o3)cc2C1=O`: the activation is 2.31%.
The result for `CC(C)COC(=O)c1ccc(NC(=O)C2C3C=CC(C3)C2C(=O)O)cc1` (stereo not given) reads 6.08% (active).
Take `CCOC(=O)c1cccc(NC(=O)CCCOc2ccc(OC)cc2)c1`: the activation is 5.63% (active).
Regarding `c1ccc(CNc2nc(Nc3ccc(N4CCOCC4)cc3)nc3c2ncn3-c2ccccc2)cc1`, the activation was 1.12%.
To `CCOC(=O)C1=CN(C)C=C(C(=O)OCC)C1c1ccc(OC)cc1` belongs 5.01% (active).
